# Hits are enriched below; roughly 21% of the tested compounds scored in any of these assays.
# CHX counter: counter-screen hit for Shiga toxin inhibitors, cycloheximide. cell reporter, cycloheximide protein synthesis inhibition counterscreen. max response, %. 12% of 300,000 active; in the data active means max response mostly above about 13%, no sharp cut-off; inactive means mostly below about 14%; further: read at 38.3 µM for the half of the compounds with a filed dose
# HCV inh: HCV inhibition; Potency, µM (titrated, usually from 41.8 µM), hits mostly inhibitors; Huh7.5.1 HCVcc-Cre infection, luciferase reporter, 44 h; 3.4% of 340,000 active
#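 Cells seeded at 1,000/well and cultured 4 h, then compounds added followed by HCVcc-Cre virus (~0.5 moi). After 44 h further culture, luciferase substrate was added, plates held 15 min at room temperature, and luminescence read for 15 sec.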
# Pf growth 96h: P. falciparum growth inhibition at 96 hour, primary screen for plastid delayed-death inhibitors; P. falciparum luciferase reporter growth, 96 h; Potency, µM (series often up to 28.7 µM), usual class: inhibitors; 6.9% of 320,000 active; AID 504834
#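 P. falciparum expressing integrated firefly luciferase grown in erythrocytes (2% hematocrit, 0.05% parasitemia final) with compounds for 96 hours at 37 C, 5% CO2. Growth inhibition read as loss of luminescence after adding luciferase detection reagent.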
# Pf growth 48h: inhibits P. falciparum growth in the first generation, 48 h | P. falciparum luciferase growth in erythrocytes, 48 h | Potency, µM (top dose mostly 28.7 µM), actives largely listed as inhibitors | 5.9% of 310,000 active | AID 504832
#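 Read-out is firefly luciferase luminescence from an integrated reporter in P. falciparum, so falling signal marks reduced parasite growth. Infected erythrocytes were at 2% hematocrit and 0.1% parasitemia (final) in Albumax-supplemented RPMI 1640.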
# Shiga toxin inh: Shiga toxin inhibition; 9.2% of 290,000 active; inhibition, % at 38.7 µM; Vero cells, Shiga toxin protein synthesis inhibition reporter; in the data active means inhibition mostly above about 28%, no sharp cut-off; inactive means mostly below about 43%
# AMA1 RON2 block: disrupts binding of P. falciparum AMA1 to RON2. AlphaScreen AMA1-biotinylated RON2 peptide binding. Potency, µM (titrated, usually from 58.2 µM), actives largely listed as inhibitors. 0.2% of 360,000 active; further: nearly all actives have a fitted effect of over 45% in size
#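 AMA1 (3D7) with his tag at 25 nM final met compounds first, then biotinylated RON2 peptide at 25 nM; detection used donor plus acceptor beads, 10 µg/mL apiece, read by AlphaScreen after 30 min at room temperature.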
# Numbers stand for hits; i = inactive; ? = inconclusive; nt = no result given; + = active, no number; [ ] = another dose, or the depositor's remark. Unless noted, the call rests on the fitted dose curve; in most records, active means well fitted curve in the direction sought with a large enough effect; inconclusive means small, poorly fitted or top-dose-only effect, or another doubt; inactive means no such curve, though single readings can be large; an effect the other way counts as inactive or inconclusive.
SMILES,CHX counter,HCV inh,Pf growth 96h,Pf growth 48h,Shiga toxin inh,AMA1 RON2 block
CC(=O)OCC1=C[C@H]2[C@@H]3C(C)(C)[C@]3(OC(C)=O)C[C@@H](C)[C@]2(O)[C@@H]2C=C(C)C(=O)[C@@]2(O)C1,i,nt,nt,nt,i,nt
Cn1c(CNC(=O)CNC(=O)Cc2ccc(F)cc2)cc(=O)n(C)c1=O,i,i,i,i,i,i
O=C(NCC1CCCO1)c1ccc(COc2ccccc2Br)cc1 (centres undefined),i,?,i,i,+,i
O=C1CC2(CCN1)CCN(Cc1ccccc1)CC2,nt,i,nt,nt,nt,i
CCN(CC)C(=O)[C@H]1C[C@H](CC(=O)NC(C)(C)C)C(=O)N2CCc3c([nH]c4cc(CCC(=O)N(C)C)ccc34)[C@]12C,nt,i,nt,nt,nt,i
CCOc1ccc(NS(=O)(=O)c2ccc3c(c2)CCN3C(=O)CCC(=O)O)cc1,i,i,?,i,i,i
N#Cc1c(-n2cccc2/C=N/O)sc2c1CCCC2,i,i,15µM,i,i,?
C=CC(=O)NC(C)(C)CCN1CCOCC1,i,i,i,0.928µM,i,i
Cc1ccccc1C(=O)NCCCNC(=O)c1ccccc1C,nt,i,nt,nt,nt,i
CCOC(=O)N1CCC(NC(=O)Cn2c3ccccc3c3cn[nH]c(=O)c32)CC1,i,i,i,i,i,nt
Cc1csc(CN(C)C(=O)CC2C(=O)NCCN2Cc2ccc(Cl)c(F)c2)n1 (centres undefined),i,i,9.28µM,i,i,i
O=C(Nc1ccc(S(=O)(=O)N2CCCCC2)cc1)c1ccc(F)cc1,i,?,i,i,i,i
COc1ccc2c(=O)cc(CO)oc2c1,nt,i,nt,nt,nt,i
Cn1c(CN2CCCC(C(=O)c3ccc4c(c3)OCO4)C2)nc2ccccc21 (centres undefined),i,i,9.28µM,?,i,i
Cc1csc(NC(=O)Cc2c[nH]c3ccccc23)n1,i,i,i,i,72,i
CCN1C(=O)NC(=O)/C(=C\c2cn(CC(=O)N3CCCCC3C)c3ccccc23)C1=O (centres undefined),i,i,6.57µM,i,i,i
O=C(CSc1ncnc2c1oc1ccccc12)Nc1cccc(C(F)(F)F)c1,i,?,?,nt,i,i
c1coc(CSc2ncnc3c2oc2ccccc23)c1,56.7,i,i,i,85.3,?
CCN(CC)CCNC(=O)c1ccc(Sc2ccc(Cl)cc2)c(NC(C)=O)c1,i,?,i,?,i,i
c1ccc(Cn2c(Sc3nnnn3-c3ccccc3)nnc2-c2ccccc2)cc1,i,i,?,1.85µM,i,i
COC(=O)[C@H]1[C@H]2C[C@@H]3c4[nH]c5cc(OC)ccc5c4CCN3C[C@H]2C[C@@H](OC(=O)c2ccc(N)cc2)[C@@H]1OC,i,?,13µM,12µM,i,i
Cc1cccc(N=C2NC(=O)/C(=C/c3cccnc3)S2)c1C,i,i,?,13µM,i,i
Cc1ccccc1-n1c(CSC(=N)N)nc2ccccc2c1=O,i,?,i[5.75 µM],i,i,i
Cc1ccc(C)c(N2N=C(C(=O)OCC(=O)N(C)c3ccccc3)CCC2=O)c1,nt,i,i,?,nt,i
C#CCOCCOCCOCCNc1nc(N2CCN(C(=O)[C@H]([C@@H](C)CC)n3cc([C@@H](N)CC(C)C)nn3)CC2)nc(N2CCN(C(=O)[C@H](Cc3ccc(O)cc3)n3cc([C@@H](N)CC(C)C)nn3)CC2)n1,i,i,?,?,i,i
SMILES,CHX counter,HCV inh,Pf growth 96h,Pf growth 48h,Shiga toxin inh,AMA1 RON2 block
O=S(=O)(c1cccc(-c2cn3ccccc3n2)c1)N1CCCCC1,i,?,?,i,i,i
CCOC(=O)C1CCN(C(=O)COc2ccc(Cl)cc2)CC1,i,i,i,i,i,i
Cc1c(C)n(CCCN(C)C)c2ncnc(NC3CCCCC3)c12,i,i,i,i,i,i
COCC1CCN(Cc2c(C(=O)N3CCOCC3)nc3c(C)cccn23)C1 (centres undefined),nt,nt,nt,nt,nt,i
CCCCCCn1nc(C(=O)OCC(=O)NC2CCS(=O)(=O)C2)c2ccccc2c1=O (centres undefined),i,i,i,i,i,i
CCOc1cccc2cc(C(=O)NCc3ccc(OC)cc3)c(=N)oc12,i,i,10µM,?,i,i
Cc1c(C)n(Cc2ccccc2)c2ncnc(NN)c12,14.8,11.2µM,i,i[0.00184 µM],i,i
CC(C)C(=O)NNC(=O)c1cc2sccc2s1,i,i,i,i,i,i
Cc1cnc(NC(=O)Cc2c[nH]c3ccccc23)s1,67,i,?,i,i,i
C=C1C(=O)O[C@H]2[C@H]1[C@H](OC(=O)CC(=O)O[C@@H]1C[C@@H](C)[C@@H]3C=CC(=O)[C@@]3(C)[C@H]3OC(=O)C(=C)[C@H]13)C[C@@H](C)[C@H]1C=CC(=O)[C@]12C,i,?,?,?,i,i
CC(NCC#Cc1ccccc1)C(O)c1ccccc1 (centres undefined),i,i,?,?,i,i
CCCCC[n+]1ccn(C2=C([O-])c3ccccc3C(=O)/C2=N\S(=O)(=O)c2ccccc2)c1,i,?,5.9µM,2.9µM,i,i
CCCCN(C=O)c1c(CC)nc2ccc(C(=O)N3CCCCC3)cn12,nt,nt,nt,nt,nt,i
CC(CCc1ccccc1)NC(=O)COC(=O)c1cccs1 (centres undefined),i,i,i,i,i,i
CC[C@@]1(O)C(=O)OCc2c1cc1n(c2=O)Cc2cc3c(N)cccc3nc2-1,i,i,1.2µM,1.9µM,i,i
Cc1nc2cc(F)ccc2n1C1CCN(C(=O)c2ccc(F)cc2F)CC1,i,?,?,?,i,i
O=C(c1ccc2c3c(cccc13)CC2)C1CCCN(C(=O)c2cccnc2)C1 (centres undefined),i,i,?,?,i,i
Cc1ccc2c(c1)C1CN(C)CCC1N2C(=O)c1cccc(S(=O)(=O)N2CC(C)CC(C)C2)c1 (centres undefined),i,i,13.1µM,?,i,i
O=C(O)c1ccc2c(c1)C(=O)N(c1cccc(-c3nc4ccccc4s3)c1)C2=O,49,i,?,i,61,i
C=C1C(=O)O[C@H]2C[C@@H](C)[C@@H]3C=CC(=O)[C@@]3(C)C[C@H]12,40.2,i,8.28µM,5.22µM,46.7,i
C#CCOCCOCCOCCNc1nc(N2CCN(C(=O)[C@H]([C@@H](C)CC)n3cc([C@@H](N)Cc4ccc(O)cc4)nn3)CC2)nc(N2CCN(C(=O)[C@H]([C@@H](C)CC)n3cc([C@@H](N)Cc4ccc(O)cc4)nn3)CC2)n1,i,i,1.9µM,1.9µM,i,i
COc1cccc(C(=O)C2CCCN(C3CCOCC3)C2)c1 (centres undefined),i,i,2.3µM,i,i,i
O=C(Nc1nc(-c2cc(Cl)sc2Cl)cs1)c1ccccc1,49.5,11.2µM,?,nt,167.4,i
Cc1ccc(-c2c[n+](CC(=O)c3cccs3)c3n2CCC3)cc1,i,i,4.15µM,2.33µM,i,?
COc1c(C)cc(C(O)c2ncc(-c3ccccc3F)[nH]2)cc1C (centres undefined),nt,nt,nt,nt,nt,i
O=C(c1ccco1)N1CCN(C2CC(=O)N(c3ccc(F)c(Cl)c3)C2=O)CC1 (centres undefined),i,i,i,i,i,i
CCOC(=O)CC(NC(=O)C(Cc1ccc(N(CCCl)CCCl)cc1)NC(C)=O)C(=O)OCC (centres undefined),i,?,i,9.28µM,i,i
O=C1C(Cc2ccccc2)Nc2ncnc(N3CCOCC3)c2N1Cc1ccc(Br)cc1 (centres undefined),nt,?,?,13µM,nt,i

# High-throughput results as filed in PubChem.
